Compound activity deposited in PubChem BioAssay by Broad Institute.
The list is a sample of the results.
aSyn 5UTR act: Activators working through SNCA 5'UTR binding (MLPCN); 7.1% of 300,000 active; alpha-synuclein 5'UTR reporter, activators screen; activity score, % (tested at 7.5 µM), hits read low; in the data active = activity score below about -60%
* = called active by the depositor.

SMILES	aSyn 5UTR act
N/C(=N\OC(=O)c1ccco1)c1ccccc1	-275.0*
C/C(=N\Nc1nc(C)c(C)s1)c1ccc([N+](=O)[O-])cc1	-130.0*
O=C(NNc1nc2ccccc2s1)Nc1ccccc1	-254.7*
Cc1nc(-c2noc(-c3ccc(Cl)cc3)n2)c(C(F)(F)F)o1	-102.8*
Cc1nc(NC(=O)CCl)sc1C(=O)N(C)C	-69.8*
C#CCOc1ccc(C2C3=C(COC3=O)Nc3cc4c(cc32)OCO4)cc1OC (configuration not stated)	132.0
COC(=O)c1sccc1NC(=O)COc1ccc(C)cc1	-143.6*
Clc1ccc(-c2cc(CSc3ccccc3)on2)cc1	-180.8*
COCCNC(=O)c1ccc(-c2csc(C)n2)cc1	-64.0*
Cc1ccc(NC(=O)C(C)SCc2ccccc2)cc1 (configuration not stated)	-87.3*
Cc1cc(C(=O)CSc2nc3ccccc3c(=O)[nH]2)c(C)n1C	-130.4*
O=C(Cc1ccccc1)Nc1cc2c(cc1Cl)OCCCO2	-146.9*
O=C(Nc1ccc2nccnc2c1)Nc1ccccc1Cl	-89.9*
COc1cccc(NC(=O)Nc2ccc3c(c2)CCC3)c1	-130.3*
CC(=O)Nc1nc2cccc([N+](=O)[O-])c2s1	-67.8*
Cc1ccc2[nH]c(=O)c(-c3nc4cc(C)ccn4c3NCc3ccco3)cc2c1	-77.7*
Nc1ccc(C(=O)OCc2nc3c(ccc4ccccc43)[nH]2)cc1	-115.8*
Fc1cccc(CSc2nnc3c(n2)[nH]c2ccccc23)c1	-141.6*
CS(=O)(=O)N1CCN(c2ccc(NC(=O)c3ccccc3)cc2)CC1	-123.5*
O=C(Nc1ccc(F)cc1)c1nc(S(=O)(=O)Cc2ccccc2)ncc1Cl	66.6
COc1cc(/C=N/Nc2ccc(C(F)(F)F)cn2)ccc1O	-147.5*
COc1ccc(C(=O)/C(=C/N(C)C)S(=O)(=O)c2ccccc2)cc1	-160.5*
Cc1nc(Nc2ccccc2)c2oc3ccc(Cl)cc3c2n1	-93.1*
COc1ccccc1N1CCN(C(=O)c2c(-c3ccccc3)noc2C)CC1	-77.6*
COc1cccc(OCc2cc(C(=O)N3CCNC(=O)C3Cc3ccccc3)no2)c1 (configuration not stated)	-74.4*
SMILES	aSyn 5UTR act
Cc1cc(NC(=O)c2ccc(Br)c([N+](=O)[O-])c2)no1	-81.1*
Cc1oc2ccc(O)cc2c1C(=O)c1ccc(Br)cc1	-61.6*
O=C(COc1ccccc1[N+](=O)[O-])Nc1ccc2c(c1)OCO2	-132.9*
COc1ccc(C(=O)/C=C/C(=O)N(CC(=O)NCCC(C)C)Cc2cccs2)c(O)c1	61.3
Cn1ncc2c(O/N=C(\N)c3ccc(C(C)(C)C)cc3)ncnc21	104.1
CCOC(=O)c1ccc(N=c2scc(C)n2CC)cc1	-91.0*
Cc1ccc(NC(=O)c2ccc(S(=O)(=O)NCc3ccco3)cc2)nc1	-130.9*
Cn1c(/C=N/Nc2nc3ccccc3[nH]2)nc2ccccc21	-188.2*
N#Cc1cc(C#N)c(N2CCN(c3cccc(Cl)n3)CC2)nc1N	-85.5*
CSc1ccccc1OCc1cc(C(=O)N2CCN(c3ccccc3)CC2C)no1 (configuration not stated)	-107.8*
Cc1n[nH]c(C)c1CCOc1ccc(C(C)C)cc1	-83.8*
COc1ccc(/C=C/C(=O)Oc2cccc(/C=N/NC(=O)Cc3ccc(Br)cc3)c2)cc1	-80.3*
COc1nccnc1NS(=O)(=O)c1ccc(NCc2cc(Br)ccc2O)cc1	-83.1*
Cc1ccc(S(=O)(=O)N2CCCCC2)cc1NC(=O)c1ccc2ccccc2n1	-121.9*
C=CCn1c(SCC(N)=O)nc2scc(-c3ccc(C)o3)c2c1=O	-84.2*
c1ccc(-c2cc3ccccc3[nH]2)cc1	-139.0*
O=C(Nc1c(Cl)ccc2nsnc12)c1ccc([N+](=O)[O-])o1	-202.7*
CCn1ccc(C(=O)Nc2cccc(Cl)c2)n1	-158.5*
Cc1ccc(-c2noc(CSc3ccccc3)n2)cc1	-84.3*
Cc1ccc(SCC(=O)Nc2ccc(-c3nnc(-c4ccco4)o3)cc2)cc1	-105.9*
Clc1cc(Cl)c2nc(N3CCOCC3)sc2c1	-156.3*
Cc1ccc(-c2cc(C(=O)NC3CCCC3)no2)cc1	-140.6*
O=C(/C=C/c1ccccc1)OCc1cncs1	-102.8*
Cc1nc2ccc(CN(C)c3ccc(C(=O)N[C@@H](CCC(=O)O)C(=O)O)s3)cc2c(=O)[nH]1	103.1
Cc1ccc2nc(-c3ccc(N4C(=NC(=O)CCC(=O)O)SC5CS(=O)(=O)CC54)cc3)sc2c1 (configuration not stated)	-91.9*
SMILES	aSyn 5UTR act
COc1cc(CN2CCCCC2)ccc1OCc1ccccc1	-65.5*
COc1ccc(/C=C2\SC(=S)N(CCCC(=O)N3CCCCC3CCO)C2=O)cc1 (configuration not stated)	67.9
CCCCOC(=O)Nc1nnc(C(C)C)s1	-127.4*
Cc1ccc(C(=O)Nc2ccc(Cl)cc2C)c(Cl)c1	-71.1*
O=C(O)c1cccc2c1-c1ccccc1/C2=N\Nc1ccccc1	-82.9*
N#Cc1ccsc1NC(=O)COC(=O)c1ccc(NC(N)=O)cc1	-78.0*
CCCN1C(=O)c2cccc3c(N4CCCCC4)ccc(c23)C1=O	-83.1*
COc1ccc(C(=O)Nc2nc3ccccc3[nH]2)cc1OC	-147.1*
O=C(Nc1ccc(N2CCOCC2)cc1)Nc1ccc(Cl)c(Cl)c1	-139.2*
O=C1c2ccccc2C(=O)N1CCOc1ccccc1Cl	-104.8*
COc1cccc(-c2cc(C(=O)NC3CCCC3)no2)c1	-115.1*
CC(=O)Nc1ccc(-c2nc3c(C)cccc3[nH]2)cc1	-140.8*
CCc1ccc(NC(=O)NCCCN2CCCC2=O)cc1	-65.2*
O=[N+]([O-])c1cccc(-c2nnn(C34CC5CC(CC(C5)C3)C4)n2)c1	-82.1*
CC1CC1c1ccc(/C=C(\C#N)C(=O)Nc2cccc(Cl)c2Cl)o1 (configuration not stated)	-110.5*
CCOC(=O)c1sc(NC(=O)CNCc2ccccn2)c(C(=O)OCC)c1C	60.3
O=C(N/N=C/c1cccs1)c1ccccn1	-79.2*
Cc1ccccc1C(=O)O/N=C(\N)Cc1cccs1	-131.3*
O=C(Nc1ccc2c(c1)OCCO2)N1CCN(c2ccc(F)cc2)CC1	-87.9*
Cc1ccc(-c2n[nH]c(Cc3ccccc3)n2)cc1	-126.4*
CC1Oc2ccccc2C=C1/C=N/Nc1ccc(C(=O)O)cc1 (configuration not stated)	-95.1*
C/C(=N\NC(=O)c1cc(-c2ccc(C)s2)[nH]n1)c1ccco1	-167.9*
Cc1ccc(S(=O)(=O)N(C)CC(=O)N/N=C/c2ccc(C)o2)cc1	46.5
COc1ccc(NC(=O)c2ccc([N+](=O)[O-])s2)c([N+](=O)[O-])c1	-92.2*
CCNC(=S)Nc1ccc2c(c1)oc1ccccc12	-164.6*
Cc1nn(Cc2ccc(Cl)c(Cl)c2)c(C)c1NC(=O)c1cc(-c2ccc3c(c2)OCO3)on1	66.3
COc1ccc2nc3oc(C(=O)N4CCCCC4)cc3cc2c1	-191.6*
Cc1ccc(Nc2ncc3c(n2)CC(C)(C)CC3=O)cc1	-87.8*
COc1ccc(S(=O)(=O)N2CCN(C(=O)c3ccc([N+](=O)[O-])o3)CC2)cc1	-78.2*
Cc1ccccc1CS(=O)(=O)c1ncc(Cl)c(C(=O)Nc2ccc(F)cc2)n1	64.2
